Rows were chosen to be rich in hits. Some 5.9% of all compounds tested hit in one or more screens of this group.
GALK inhibitor: blocks human galactokinase activity; Purified GALK, Kinase-Glo residual ATP luminescence; Potency, µM (series often up to 57.5 µM), for the others: top-dose activity change, negative = inhibition, hits mostly inhibitors; P51570; hit rate 0.007% among 270,000; note: potency is the fitted concentration of half-maximal effect
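Compounds were pin-transferred into ATP buffer (35 uM final), then GALK plus galactose (5 nM, 100 uM final) was added. After 1 h at room temperature, Kinase-Glo Plus was added and luminescence read after 10 min.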
TrxR1 substrate: is turned over as a substrate by rat TrxR1; O89049; purified TrxR1 substrate turnover, NADPH consumption readout; Potency, µM (doses to about 114 µM), inactives show top-dose activity change, negative = substrate turnover; hit rate 0.01% among 390,000; note: potency is the fitted concentration of half-maximal effect; nearly all actives have a fitted effect of over 50% in size
Target sequence (O89049 whole entry, looked up): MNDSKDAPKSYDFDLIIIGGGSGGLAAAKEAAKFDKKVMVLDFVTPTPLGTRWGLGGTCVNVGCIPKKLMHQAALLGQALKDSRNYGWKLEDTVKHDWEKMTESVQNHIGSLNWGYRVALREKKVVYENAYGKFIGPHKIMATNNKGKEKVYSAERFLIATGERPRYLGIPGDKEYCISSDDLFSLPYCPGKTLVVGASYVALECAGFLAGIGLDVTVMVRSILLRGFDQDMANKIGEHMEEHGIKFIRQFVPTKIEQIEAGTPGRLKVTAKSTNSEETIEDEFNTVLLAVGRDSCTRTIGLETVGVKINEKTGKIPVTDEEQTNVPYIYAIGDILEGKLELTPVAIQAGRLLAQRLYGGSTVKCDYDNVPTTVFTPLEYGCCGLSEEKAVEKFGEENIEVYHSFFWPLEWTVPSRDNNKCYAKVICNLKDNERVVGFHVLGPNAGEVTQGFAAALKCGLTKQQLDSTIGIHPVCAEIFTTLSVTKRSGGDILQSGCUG
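Rat TrxR1, dispensed at 90 nM, was prereduced with 400 uM NADPH (final) for 5 min at ~22 deg C, then incubated with compound 15 min before 400 uM selenite. A first-read NADPH fluorescence drop versus no-compound background flagged substrates.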
RORgamma inh: blocks mouse ROR gamma transcriptional activity; Drosophila S2 Gal4-RORgamma UAS-luciferase reporter, 20 h; P51450; Potency, µM (series often up to 53.6 µM), without a hit: at the highest dose activity change, negative = inhibition, hits mostly inhibitors; hit rate 5.4% among 310,000; note: potency is the fitted concentration of half-maximal effect; nearly all actives have a fitted effect of over 60% in size
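Drosophila S2 cells stably expressing Gal4-DBD/mouse RORγ fusion under metallothionein promoter plus UAS-luciferase; compound 1 h, then 700 uM CuSO4 induction for 20 h at ambient temperature; inhibition read as reduced luminescence.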
Gal4-VP16 FLuc: counter-screen for ROR gamma inhibitors: Gal4-VP16 reporter; Potency, µM (titrated, usually from 53.6 µM), without a hit: at the highest dose activity, negative = inhibition, usual class: inhibitors; Drosophila S2 Gal4-VP16 UAS-luciferase, luminescence, 20 h; hit rate 3.5% among 310,000;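 note: Gal4-VP16 expression switched on by copper sulfate through the metallothionein promoter; potency is the fitted concentration of half-maximal effect; nearly all actives have a fitted effect of over 50% in size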
rTrxR1 inhibitor: inhibitors of rat thioredoxin reductase 1; hit rate 1% among 390,000; O89049; recombinant rTrxR1, NADPH fluorescence consumption, selenite substrate; Potency, µM (top dose mostly 114 µM), for the others: at the highest dose activity change, negative = inhibition, usual class: inhibitors; note: potency is the fitted concentration of half-maximal effect; nearly all actives have a fitted effect of over 65% in size
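Rat TrxR1 (90 nM in the dispensed reagent) was pre-reduced with 400 uM NADPH for 5 min at room temperature, then incubated with compound for 15 min. After 400 uM selenite was added, NADPH fluorescence (Ex 340/Em 450 nm) was followed for 8 min.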
FBPA coupling cs: counter-screen for Giardia aldolase inhibitors: coupling enzyme system. activity change, negative = inhibition, % at 58.2 µM, hits read low. AID 2472. hit rate 0.67% among 290,000. coupling enzyme system counterscreen, AmpLite Red fluorescence; in the data active = activity change below about -30%
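Activity here indicates interference with the coupling reaction, not aldolase inhibition. Compounds at 57.5 uM final met coupling enzymes for 10 min at RT; substrate and AmpLite Red detection followed, with a 525/598 nm fluorescence read after 20 min.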
Numbers without * were called inactive; ? = inconclusive; · = no result given; [ ] = remark or other dose. Unless noted, calls come from the whole dose curve; as a rule, active = well fitted curve in the direction sought with a large enough effect; inconclusive = small, poorly fitted or top-dose-only effect, or another doubt; inactive = no such curve, though single readings can be large; an effect the other way counts as inactive or inconclusive. % is set by controls: 0 for no effect and ±100 for the full control effect.

SMILES	GALK inhibitor	TrxR1 substrate	RORgamma inh	Gal4-VP16 FLuc	rTrxR1 inhibitor	FBPA coupling cs
Cc1ccc(C(C)C)c(OCc2ccc(-c3nnco3)cc2)c1	0%	9%[57.1 µM]	4µM*	?	23%[57.1 µM]	0
Cc1ccc(C(=O)NCCn2cc(SCC(=O)Nc3cc(C)on3)c3ccccc32)cc1	2%	-12%[57.1 µM]	?	-16%	1%[57.1 µM]	3
S=c1[nH]nc(-c2ccccc2)n1/N=C/c1ccc(-c2ccccc2Cl)o1	1%	-10%	4.5µM*	?	-11%	4
CC1(c2nnc(Cc3ccccc3)o2)CC(c2ccc(Cl)cc2)=NO1 (stereo not drawn)	·	-5%	·	·	-1%[57.1 µM]	·
CC(C)Nc1nc(NC(N)=S)nc(NC(C)C)n1	2%	-12%	?	-4%	-15%	0
CC(/C=N/NC(=O)c1nnn(-c2nonc2N)c1C(C)C)=C\c1ccccc1	7%	-5%	12%	4%	7%	-1
Cc1ccsc1/C=C1\CCc2ccccc2C1=O	9%	-3%[57.1 µM]	?	11µM*	12%[57.1 µM]	0
Cc1nc2c(=O)n(C)c(=O)n(C)c2nc1Cl	0%	60%[57.1 µM]	?	7.1µM*	2µM*	-1
CCC1S/C(=N/N=C/c2ccco2)N(Cc2ccccc2C)C1=O (stereo not drawn)	3%	-1%	19%	-2%	-16%	-1
COC(=O)[C@@H]1CC[C@H](C)[C@@H](c2ccc(C)cc2)N1C(=O)c1ccc(/C=N\OCC[C@@H]2C=C[C@H](OC(C)=O)[C@H](COC(C)=O)O2)cc1	·	·	17%[10 µM]	4%[10 µM]	·	1
CC(C)C(=O)Nc1ncc(C(F)(F)F)cc1Cl	-1%	6%	8%	5%	16%	1
O=c1c2ccccc2nc(COc2ccccc2)n1/N=C/c1cc([N+](=O)[O-])ccc1O	0%	-4%	5µM*	4µM*	-1%	5
COc1ccc(NS(=O)(=O)c2ccc(NC(=O)c3ccccc3Br)cc2)nn1	1%	-1%	?	-4%	10%	0
Cc1ccc(C(=O)OC(C)C(=O)c2cc(C)c(C)cc2C)o1 (stereo not drawn)	-3%	2%	11%	25%	0%	·
NC(=S)N/N=C1\CC(n2nnn(-c3cccc(Cl)c3)c2=S)C2COC1O2 (stereo not drawn)	1%	-3%[57.1 µM]	4µM*	?	-47%	1
CCc1ccc(Nc2n[n+](-c3ccccc3)c(-c3cc(OC)c(OC)cc3Br)s2)cc1	·	-6%	10µM*	-26%	15%	0
COc1ccc(S(=O)(=O)NCC2CCCN(Cc3cn(C)nc3C)C2)cc1 (stereo not drawn)	4%	1%	-6%	3%	4%	-1
Cc1ccc(/C=N/NC(=O)c2cccnc2)s1	1%	-3%	18µM*	-81%	13%	3
COC(=O)c1cccc(-n2nnnc2SCC(=O)Nc2nc3c(s2)CCCC3)c1	-6%	2%	-42%	2%	14%	2
CC(/C=C/c1ccccc1)=N\NC(=S)NC(C)C	0%	-16%	?	?	-3%[57.1 µM]	-11
CCCCCCCCCCCCC[N+](C)(C)Cc1ccccc1	·	·	?	8.9µM*	·	6
COc1ccc(C(=O)NC2CCCc3c2cnn3-c2ccccc2F)cc1OC (stereo not drawn)	3%	3%	?	2.5µM*	7%	1
O=C(COC(=O)c1ccc(Br)o1)Nc1ccc(N2CCOCC2)cc1	·	5%	·	·	8%	·
COc1ccccc1C/C(N)=N/OC(=O)c1ccc2c(c1)OCO2	3%	-3%	0.89µM*	?	4%	0
CNC(=S)NNC(=O)c1sc2cc(C(F)(F)F)cnc2c1-c1cccnc1	1%	6%[57.1 µM]	18µM*	-2%	-20%[57.1 µM]	-14
SMILES	GALK inhibitor	TrxR1 substrate	RORgamma inh	Gal4-VP16 FLuc	rTrxR1 inhibitor	FBPA coupling cs
CCCCCCOC(=O)C[N+](C)(C)CCOC1CC2CCC1(C)C2(C)C (stereo not drawn)	1%	-10%	?	6%	2%	0
Cc1sc2ncnc(NCc3ccccc3)c2c1C	-3%	-4%	-26%	18µM*	-6%	1
CCOC(=O)COn1c(-n2nc(C)cc2C)nc2ccccc2c1=O	·	12%[57.1 µM]	18µM*	14µM*	7%[57.1 µM]	4
COc1cc(/C=N/Nc2nc3ccccc3s2)cc([N+](=O)[O-])c1O	1%	-8%	7%	-15%	0%	-1
CC(C)(C)OC(=O)CNC(=O)c1nc[nH]c1C(=O)NCC(=O)OC(C)(C)C	-2%	-9%	-24%	-10%	-7%	4
C#CC(CC)(CC)NC(=S)Nc1ccc(S(N)(=O)=O)cc1	0%	-8%	28%	4%	18%[57.1 µM]	2
O=C(CCS(=O)(=O)c1ccccc1)N(Cc1cccnc1)c1nc2ccc(F)cc2s1	·	1%[57.1 µM]	·	·	3.2µM*	·
COc1ccccc1CNC(=O)CCS(=O)(=O)c1ccc2c(c1)CCN2C(C)=O	-3%	8%	-6%	-6%	24%	0
Cc1cc(N/N=C2/CCCc3ccccc32)nc2ccccc12	-1%	3%	2µM*	11µM*	4%	-6
COc1ccccc1/C=C/C(=O)OC(C)CN1CCOCC1 (stereo not drawn)	-1%	32%	-5%	3%	-1%	-45*
COc1cc(NC(=O)Cc2ccccc2)ccc1NC(=O)c1ccco1	1%	-4%	40%	5%	-8%	0
CCOc1ccccc1NC(=O)C(=O)CC(=O)c1ccc(OC)cc1	4%	-3%[11.4 µM]	6.3µM*	4µM*	-8%[11.4 µM]	1
COc1cccc(OC)c1C(=O)N1CCN(S(=O)(=O)c2ccccc2)CC1	2%	-9%	-6%	-2%	18%[57.1 µM]	-3
Cc1ccc(S(=O)(=O)NCCC2=CCCCC2)cc1C(N)=O	-1%	0%	?	7.9µM*	18%	·
CC(O)C(NS(=O)(=O)c1ccc(Cl)cc1)C(=O)OCC(=O)c1ccc2c(c1)NC(=O)CO2 (stereo not drawn)	·	3%	·	·	-1%	·
CC(=O)Nc1cccc(Oc2cnc3ccccc3n2)c1	-2%	-3%	18%	15%	10%	-4
Cc1ccc(C(=O)O/N=C(\N)c2ccccn2)cc1C	8%	2%[57.1 µM]	8.9µM*	11µM*	-11%[57.1 µM]	1
CC(C)CNS(=O)(=O)c1ccc(CCC(=O)NCCc2ccccc2)cc1	-7%	-3%	34%	-1%	21%	4
COc1ccccc1-c1nc2ccccc2c(=O)n1O	5%	2%[57.1 µM]	-14%	6%	-12%[57.1 µM]	-2
Cc1ccc(Nc2nn3c(=O)c4cc5c(cc4nc3s2)OCO5)cc1Cl	·	8%[2.29 µM]	·	·	8%	·

Compound activity deposited in PubChem BioAssay by National Center for Advancing Translational Sciences (NCATS).
